According to PubChem BioAssay AID2284140 (EPA ToxCast):
The source made the active and inactive calls. Rule for the calls: active = hit-call score of the fitted dose curve at least 0.9, where 1 is the maximum; inactive = score below 0.9.

These compounds were tested against Tyrosine-protein kinase SYK (Homo sapiens) (UniProt P43405) (assay: ERF_FR_ENZ_hSYK: Eurofins (ERF) Enzymatic Radiometric [Km ATP] KinaseProfiler LeadHunter Assay for human Syk Tyrosine Kinase).
Experimental: ERF_FR_ENZ_hSYK is a biochemical, single-readout assay that uses extracted gene-proteins in a cell-free assay. Measurements were taken 0.5 hour after chemical dosing in a 96-well plate. See Syk Human TK Kinase Enzymatic LANCE Assay [Km ATP], Cerep.ERF_FR_ENZ_hSYK is an assay component calculated from the ERF_FR_ENZ_hSYK assay. It is designed to measure enzyme activity using a type of enzyme reporter as detected by fluorescence intensity with LANCE technology.Data from the assay component ERF_FR_ENZ_hSYK was analyzed at the assay endpoint, ERF_FR_ENZ_hSYK, in the positive analysis fitting direction relative to DMSO as the negative control and baseline of activity. Using a type of enzyme reporter, loss-of-signal activity can be used to understand changes in enzymatic activity as they relate to gene SYK. To generalize the intended target to other relatable targets, this assay endpoint is annotated to the kinase intended target family, where the subfamily is spleen tyrosine kinase.
Syk (h) is incubated with 50 mM Tris pH 7.5, 0.1 mM EGTA, 0.1 mM Na3VO4, 0.1% […], 0.1 mg/ mL poly(Glu, Tyr) 4:1, 10 mM MgAcetate and [gamma-33P]-ATP (specific activity and concentration as required). The reaction is initiated by the addition of the Mg/ATP mix. After incubation for 40 minutes at room temperature, the reaction is stopped by the addition of phosphoric acid to a concentration of 0.5%. […]

Row | SMILES | outcome
1 | O=C(/C=C/c1ccc(O)cc1)CC(=O)/C=C/c1ccc(O)cc1 | inactive
